Our source for the z-score and composite z-score values is PubChem BioAssay.

Assay [1] can be described thus: optical density shifts of acrAB sulA E. coli – strain DRC41, OD650, 48 h, E. coli filamentation inducer project, primary screen (AID 1152).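 Note: E. coli MC1000 strain DRC41 lacking acrAB efflux pump and sulA.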 The conditions noted are these: higher = more signal, called active from +8 up or from −8 down.
The nature of assay [2]: probe aLefty1 binding on compound microarray – biochemical, small-molecule microarray, 635/667 nm fluorescence, primary screen (AID 1153).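 Note: score merges spot fluorescence with signal-to-noise ratio from the scanned slide images.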 Particulars: higher = more signal.
Assay [3] in a line: plasmodial surface anion channel blockers, osmotic lysis – cell-based, P. falciparum Indochina, OD700, 1 h, primary screen (AID 1154). Particulars: P. falciparum Indochina infected RBC osmotic lysis, higher = more signal, called active from +8 up or from −8 down.
Assay [4] in a line: plasmodial surface anion channel blockers, osmotic lysis – cell-based, P. falciparum Indochina, OD700, 2 h, primary screen (AID 1155).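 Note: lysis reports solute entry through the parasite surface anion channel PSAC.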 The conditions noted are these: P. falciparum Indochina infected erythrocytes, higher = more signal, called active from +8 up or from −8 down.
Assay [5] is described as follows: changes in parasitized red cell lysis, either direction – P. falciparum Indochina, OD700, 3 h, PSAC antagonist project, primary screen (AID 1156). Particulars: P. falciparum-infected erythrocytes, osmotic lysis, higher = more signal, called active from +8 up or from −8 down.
The nature of assay [6]: plasmodial surface anion channel blockers, osmotic lysis – cell-based, P. falciparum Indochina, OD700, 18 h, primary screen (AID 1157). The conditions noted are these: P. falciparum Indochina infected erythrocytes, osmotic lysis OD700, 18 h; higher = more signal, called active from +8 up or from −8 down.
A short description of assay [7]: S6 kinase pathway phospho-S6 level changes – cell-based, A549, cytoblot, luminescence, serum-stimulated, primary screen (AID 1158).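 Note: serum-stimulated A549 lung adenocarcinoma cells; signal is phosphorylated S6 detected by cytoblot immunostaining with HRP secondary.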 Particulars: 5 h, higher = more signal.
In assay [8] the target is NADPH oxidase 2 (Homo sapiens) (UniProt P04839). The assay can be described thus: compounds shifting NOX2 Amplex Red fluorescence – cell-based, HEK293-NOX2, PMA-stimulated, NOX inhibitor project, primary screen (AID 1159). Note: test concentration not given here. The conditions noted are these: 45 min, higher = more signal, called active from +8 up or from −8 down.
NADPH oxidase 2 (Homo sapiens), sequence (P04839 whole entry, looked up): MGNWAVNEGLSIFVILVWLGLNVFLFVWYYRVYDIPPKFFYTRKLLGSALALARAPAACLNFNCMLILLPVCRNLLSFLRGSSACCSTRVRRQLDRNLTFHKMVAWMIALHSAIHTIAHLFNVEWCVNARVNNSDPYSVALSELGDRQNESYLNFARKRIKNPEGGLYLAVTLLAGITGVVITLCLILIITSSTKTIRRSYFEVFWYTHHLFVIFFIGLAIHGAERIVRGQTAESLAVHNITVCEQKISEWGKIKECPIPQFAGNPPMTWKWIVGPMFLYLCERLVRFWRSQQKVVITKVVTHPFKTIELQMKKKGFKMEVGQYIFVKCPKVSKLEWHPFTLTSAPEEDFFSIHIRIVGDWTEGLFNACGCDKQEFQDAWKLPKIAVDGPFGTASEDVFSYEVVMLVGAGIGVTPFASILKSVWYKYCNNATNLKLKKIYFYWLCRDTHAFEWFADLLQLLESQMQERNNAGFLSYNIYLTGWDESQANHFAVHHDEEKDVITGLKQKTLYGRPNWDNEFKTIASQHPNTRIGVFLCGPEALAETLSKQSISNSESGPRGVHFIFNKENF
Assay [9] deals with NADPH oxidase 4 (Homo sapiens) (UniProt Q9NPH5). Nature of the assay: compounds shifting NOX4 Amplex Red fluorescence – cell-based, HEK293-NOX4, tetracycline-induced, NOX inhibitor project, primary screen (AID 1160). Particulars: HEK293-NOX4, Amplex Red H2O2 fluorescence, 45 min; higher = more signal, called active from +8 up or from −8 down.
NADPH oxidase 4 (Homo sapiens), sequence (Q9NPH5 whole entry, looked up): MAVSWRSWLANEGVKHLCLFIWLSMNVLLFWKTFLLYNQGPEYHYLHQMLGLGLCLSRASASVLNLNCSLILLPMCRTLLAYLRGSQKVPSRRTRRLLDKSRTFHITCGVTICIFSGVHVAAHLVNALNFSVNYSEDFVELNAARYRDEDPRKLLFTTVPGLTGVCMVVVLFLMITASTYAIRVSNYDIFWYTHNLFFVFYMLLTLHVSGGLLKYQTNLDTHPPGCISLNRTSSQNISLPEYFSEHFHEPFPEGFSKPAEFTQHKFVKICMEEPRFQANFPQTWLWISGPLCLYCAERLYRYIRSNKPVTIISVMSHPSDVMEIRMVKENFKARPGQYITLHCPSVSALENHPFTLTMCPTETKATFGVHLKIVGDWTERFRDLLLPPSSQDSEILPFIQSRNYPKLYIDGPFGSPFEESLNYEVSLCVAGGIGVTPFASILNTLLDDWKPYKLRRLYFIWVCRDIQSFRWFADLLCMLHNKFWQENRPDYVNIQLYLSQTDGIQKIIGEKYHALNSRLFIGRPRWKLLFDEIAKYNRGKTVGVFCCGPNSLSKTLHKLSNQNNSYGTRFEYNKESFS
The target of assay [10] is NADPH oxidase 5 (Homo sapiens) (UniProt Q96PH1). Nature of the assay: compounds shifting NOX5 Amplex Red fluorescence – cell-based, HEK293-NOX5, NOX inhibitor project, primary screen (AID 1161). Particulars: HEK293-NOX5, ionomycin, 45 min, higher = more signal.
NADPH oxidase 5 (Homo sapiens), sequence (Q96PH1 whole entry, looked up): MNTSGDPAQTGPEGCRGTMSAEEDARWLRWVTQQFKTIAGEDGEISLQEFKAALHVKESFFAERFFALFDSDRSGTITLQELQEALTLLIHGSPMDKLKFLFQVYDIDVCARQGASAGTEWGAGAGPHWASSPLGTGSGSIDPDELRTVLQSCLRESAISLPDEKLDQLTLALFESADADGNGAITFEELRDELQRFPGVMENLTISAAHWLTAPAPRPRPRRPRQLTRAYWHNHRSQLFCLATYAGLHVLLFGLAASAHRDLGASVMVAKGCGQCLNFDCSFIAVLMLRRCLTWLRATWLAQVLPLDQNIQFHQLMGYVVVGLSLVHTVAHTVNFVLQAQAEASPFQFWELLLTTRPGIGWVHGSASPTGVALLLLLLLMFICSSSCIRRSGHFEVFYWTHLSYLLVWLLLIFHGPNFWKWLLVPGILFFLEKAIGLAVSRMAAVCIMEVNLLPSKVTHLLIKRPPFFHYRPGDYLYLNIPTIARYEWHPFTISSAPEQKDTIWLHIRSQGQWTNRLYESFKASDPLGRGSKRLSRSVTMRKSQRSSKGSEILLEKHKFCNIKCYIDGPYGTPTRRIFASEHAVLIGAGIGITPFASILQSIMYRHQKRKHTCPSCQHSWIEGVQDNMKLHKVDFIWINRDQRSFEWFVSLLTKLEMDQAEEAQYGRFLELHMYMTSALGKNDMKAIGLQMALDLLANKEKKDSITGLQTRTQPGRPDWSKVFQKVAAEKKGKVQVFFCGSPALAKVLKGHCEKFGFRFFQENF

The source made the active and inactive calls.

As to `COCCOC(=O)N1C(=O)[C@@]2(c3cc(C#CCC(C(=O)OC)C(=O)OC)ccc31)[C@H](C(N)=O)[C@H]1C(=O)O[C@H](c3ccccc3)[C@H](c3ccccc3)N1[C@@H]2c1ccccc1OCCO`, the z-score is 1.08 (inactive) in assay [1]; 8.08 (active) in assay [3]; 2.37 (inactive) in [4]; 2.67 (inactive) in [5]; 1.05 (inactive) in assay [6]; 4.47 in assay [7]. Moreover, the z-score in assay [8] is 1.02 (inactive); in assay [9], 0.826 (inactive); in [10], -1.13. Besides, the composite z-score in [2] was -0.189.
Take `CC(=O)NCCCC[C@@H]1NC(=O)[C@H]2C[C@@H](C(=O)NCCCCCN)[C@@H](c3ccc(O)cc3)N2C1=O`: the z-score in assay [1] is -0.556 (inactive); in assay [3], 0.537 (inactive); in assay [4], 0.33 (inactive); in [5], 0.0814 (inactive); in assay [6], 0.302 (inactive); in [7] it was -0.413. Also, the results for the z-score in assay [8], in assay [9] and in [10] were 0.178 (inactive), -1.24 (inactive) and 1.01, respectively. Further, the composite z-score in assay [2] was determined as 0.302.
In the case of `COc1ccc(CCNC(=O)[C@@]2(C)c3ccccc3C(=O)N(Cc3ccc(OC(F)(F)F)cc3)[C@H]2c2ccc(CO)cc2)cc1`, the z-score was -0.933 (inactive) in assay [1]; 7.22 (inactive) in assay [3]; 1.67 (inactive) in assay [4]; 1.79 (inactive) in assay [5]; 1.16 (inactive) in assay [6]; 0.029 in assay [7]. Also, the z-score in assay [8] is -0.61 (inactive); in assay [9], -0.547 (inactive); in [10], -1.23. The composite z-score in assay [2] was -0.588.
For `COC(=O)C1=CC(c2ccc(CO)cc2)=CC(C2CC2)N(Cc2cc3c(cc2Br)OCO3)C=C1C(=O)OC` (stereo not given), the z-score was -0.938 (inactive) in assay [1]; 10.6 (active) in assay [3]; 0.856 (inactive) in assay [4]; 0.954 (inactive) in assay [5]; 0.572 (inactive) in assay [6]; -0.625 in assay [7]. Also, the results for the z-score in assay [8], in [9] and in assay [10] were -0.853 (inactive), -0.385 (inactive) and 0.857, respectively. Moreover, the composite z-score in assay [2] stood at 0.3.
Consider `C[N+](C)(C)CCCC[C@@H]1NC(=O)[C@H]2C[C@@H](C(=O)NCCCCCN)[C@@H](c3ccc(O)cc3)N2C1=O`, for which the z-score in assay [1] is 0.108 (inactive); in [3] it was 0.105 (inactive); in assay [4] it was 0.0643 (inactive); in assay [5] it was -3.73 (inactive); in [6], -0.0429 (inactive); in assay [7], -0.0286. Further, the z-score in assay [8] was 0.081 (inactive); in assay [9] it was -0.0444 (inactive); in assay [10], 0.204. This compound also registered a composite z-score in [2] of 0.14.
For the compound `COCCOC(=O)N1C(=O)[C@@]2(c3cc(C#CCNC(N)=O)ccc31)[C@H](C(N)=O)[C@H]1C(=O)O[C@H](c3ccccc3)[C@H](c3ccccc3)N1[C@@H]2c1ccc(O)cc1`, the z-score in assay [1] is 0.989 (inactive); in assay [3], 1.65 (inactive); in assay [4], -0.132 (inactive); in assay [5], -1.12 (inactive); in [6], 0.141 (inactive); in [7], 0.189. For the same compound, the z-score was 0.161 (inactive) in assay [8], -0.181 (inactive) in [9] and 0.00933 in [10]. Moreover, the composite z-score in assay [2] is 0.316.
Consider `C[C@]1(C(=O)NC2CC2)c2ccccc2C(=O)N(Cc2cc(F)cc(C(F)(F)F)c2)[C@H]1c1ccc(CO)cc1`, for which the z-score is 0.256 (inactive) in [1]; 3.02 (inactive) in [3]; 0.334 (inactive) in assay [4]; 0.678 (inactive) in [5]; 0.597 (inactive) in assay [6]; 0.0446 in [7]. The z-score in assay [8] is -0.0377 (inactive); in [9], -0.978 (inactive); in assay [10] it was -1.46. Moreover, the composite z-score in assay [2] was -0.351.
Regarding `CCCCCCc1nc(Cc2cc(OC)c(OC)c(OC)c2)c(C)c2c1[Si](C(C)C)(C(C)C)OC2`, the z-score in [1] is 1.41 (inactive); in assay [3], 2.71 (inactive); in assay [4], -0.23 (inactive); in [5] it was 0.906 (inactive); in [6] it was -0.471 (inactive); in assay [7] it was 2.51. The z-score in assay [8] is -0.25 (inactive); in assay [9], -0.588 (inactive); in [10], -2.37. In addition, the composite z-score in assay [2] was -0.0547.
For `COc1ccc([Si](C)(C)[C@@H]2[C@@H](CC(=O)N3CCC[C@H]3CO)O[C@]3(C(=O)N(Cc4cccc(N5C(=O)c6cccc7cccc5c67)c4)c4ccccc43)[C@H]2C)cc1`, the z-score in assay [1] was 1.63 (inactive); in assay [3] it was 3.97 (inactive); in assay [4] it was -0.263 (inactive); in [5] it was -0.16 (inactive); in assay [6] it was -1.24 (inactive); in [7], 0.851. The z-score in assay [8] is 2.72 (inactive); in [9], 1.31 (inactive); in assay [10], 2.84. This compound returned a composite z-score in [2] of 0.19.
As to `CCOC(=O)C1=CCC(c2ccncc2)N(S(=O)(=O)c2ccc(C)cc2)C1` (stereo not given), the z-score was 0.149 (inactive) in assay [1]; 4.24 (inactive) in [3]; 1.29 (inactive) in [4]; 0.488 (inactive) in assay [5]; 0.953 (inactive) in assay [6]; -0.0707 in [7]. Also, the z-score in [8] was 0.168 (inactive); in assay [9], 0.432 (inactive); in assay [10] it was 0.0402. The same compound returned a composite z-score in assay [2] of 0.13.
As for `COC(=O)[C@H](Cc1ccccc1)N1CC(C)(OC)O[C@@H](Cc2ccccc2)[C@H]1/C=C/C1CC1` (stereo not given in full), the z-score in [1] is 0.286 (inactive); in assay [3], 1.92 (inactive); in assay [4], 0.0937 (inactive); in [5], -0.774 (inactive); in [6] it was 0.281 (inactive); in assay [7], -0.105. Also, the z-score in assay [8] is -4.36 (inactive); in assay [9], -0.147 (inactive); in assay [10], -0.141. The compound also came in with a composite z-score in [2] of -0.147.
With `CC1(C)OB(/C=C\CC(OC(=O)c2ccncc2)c2ccccc2)OC1(C)C` (stereo not given), the z-score in assay [1] is -0.318 (inactive); in [3] it was 0.777 (inactive); in assay [4], -0.854 (inactive); in assay [5], -0.66 (inactive); in assay [6], -0.678 (inactive); in [7], -0.119. For the same compound, the figures for the z-score in assay [8], in assay [9] and in [10] were -2.45 (inactive), 0.637 (inactive) and -5.03, respectively. The composite z-score in assay [2] was 1.24.
`Cc1ccc(S(=O)(=O)N2[C@@H](c3ccccc3)C(C(=O)O)=C[C@H]2C(C)(C)C)cc1`: the z-score is -0.576 (inactive) in [1]; 0.386 (inactive) in [3]; 0.0156 (inactive) in assay [4]; 0.136 (inactive) in [5]; 0.61 (inactive) in assay [6]; -0.222 in [7]. In addition, the z-score was 0.384 (inactive) in [8], -0.539 (inactive) in [9] and -0.36 in assay [10]. This compound registered a composite z-score in assay [2] of -0.0318.
